Results: PubChem BioAssay AID777 (Sanford-Burnham Center for Chemical Genomics, 2007)
About 19,000 (20%) of roughly 96,000 compounds were called active. The list is a sample of the results. Unmarked numbers belong to inactive results.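 Rule for the calls: active = blocking of liver enzyme CYP2C9 beyond about 50% at 5 µM (limit read from the data); inactive = the rest.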

Each molecule was assayed against Cytochrome P450 2C9 (Homo sapiens) (UniProt P11712) (assay: blockers of cytochrome P450 2C9 activity – biochemical, luminescence, ADME assay, primary screen (AID 777)). Settings: CYP2C9 Supersomes, luciferin-H conversion, at 5 µM, active compounds read high.
Sequence of Cytochrome P450 2C9 (Homo sapiens) (P11712 whole entry, looked up): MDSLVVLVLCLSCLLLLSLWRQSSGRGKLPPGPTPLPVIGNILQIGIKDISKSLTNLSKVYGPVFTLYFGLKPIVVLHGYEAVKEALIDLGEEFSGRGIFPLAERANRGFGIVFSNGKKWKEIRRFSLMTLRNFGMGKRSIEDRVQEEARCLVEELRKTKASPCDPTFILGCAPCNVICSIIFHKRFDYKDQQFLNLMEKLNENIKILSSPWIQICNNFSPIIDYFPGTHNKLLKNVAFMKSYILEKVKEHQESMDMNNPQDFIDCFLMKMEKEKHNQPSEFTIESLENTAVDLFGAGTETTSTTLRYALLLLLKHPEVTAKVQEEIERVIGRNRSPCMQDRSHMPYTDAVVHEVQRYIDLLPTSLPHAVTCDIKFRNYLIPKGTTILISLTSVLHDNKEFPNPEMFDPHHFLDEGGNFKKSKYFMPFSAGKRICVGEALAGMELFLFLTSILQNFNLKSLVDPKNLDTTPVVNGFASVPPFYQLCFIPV

Compared with `CCN(CC)c1ccc(NC(=O)c2ccc(Cl)nc2)cc1`, `Cc1nn(-c2ccccc2)c(Cl)c1C(=O)Nc1ccccc1` is higher in inhibition: -69.8% for the first, -47% for the second.

Compared with `CCOc1ccc(C(CC(=O)O)NC(=O)COc2ccccc2)cc1` (configuration not stated), `CCOc1cc(NC(=O)c2ccco2)c(OCC)cc1NC(=O)COc1ccccc1` is higher in inhibition: 5.2% for the first, 11.6% for the second.

First: Cc1ccc(C)c2[nH]c(=O)c(CCNC(=O)CC(C)C)cc12
Second: CCOC(=O)Cc1csc(NC(=O)CSc2nc(C)cc(=O)[nH]2)n1
The inhibition of the first is higher: 30.9% for the first, 23.2% for the second.

Compared with `O=[N+]([O-])c1c(NCCO)cc(Sc2nc3ccccc3s2)c2nonc12`, `Cc1cc(C)c2c3c(sc2n1)C(c1ccccc1)C(C#N)=C(N)O3` (configuration not stated) is lower in inhibition: 12.3% for the first, 11% for the second.

First: Cn1c(=O)cc(OCCCC(=O)N2CCN(c3ccccn3)CC2)c2ccccc21
Second: CCCN1CCN(C(=O)Cn2ncc3ccccc32)CC1
The inhibition of the first is higher: 30.3% for the first, 1% for the second.

First: CC1CCCCN1S(=O)(=O)c1ccc(C(=O)Nc2nnc(-c3cccs3)o2)cc1 (configuration not stated)
Second: CCc1ccc(CNC(=O)C2CCCN(c3nc4ccccc4o3)C2)cc1 (configuration not stated)
The inhibition of the first is lower: 7.8% for the first, 45% for the second.

Going from `CCN(CC)C(=O)CSc1nnc(-c2cccc(OC)c2)o1` to `COc1ccc(OCC(=O)OCCN(C)C)cc1`, the inhibition rises from -55.9% to -12.1%.

First: O=C(/C=C/c1cccs1)c1cc(Cl)ccc1OC(=O)N1CCOCC1
Second: CCOC(=O)N1CCN(C(=O)COc2ccc(Cl)cc2C)CC1
The inhibition of the first is higher: 28.1% for the first, -15.4% for the second.

Compared with `CN(Cc1ccccc1)C(=O)CCNC(=O)Cn1cnc2ccccc2c1=O`, `O=C(CCOc1ccccc1)NCc1ccccc1` is lower in inhibition: 24.9% for the first, 6.9% for the second.

Compared with `O=C(Cn1nc(Cc2cccnc2)c2ccccc2c1=O)NCC1CCCO1` (configuration not stated), `CC1Oc2ccccc2N(Cc2cccnc2)C1=O` (configuration not stated) is lower in inhibition: 21.3% for the first, 14% for the second.

Going from `O=C(CN1C(=O)C2C3C=CC(C3)C2C1=O)NCC1COc2ccccc2O1` (configuration not stated) to `COC(=O)c1cn(CC(=O)NCc2cccs2)c2ccccc12`, the inhibition rises from -1.1% to 23.2%.

Going from `Cc1cc(OC(=O)c2c(Cl)cccc2Cl)nc(C)n1` to `Cc1cc(C)nc(SCc2ccccc2C#N)n1`, the inhibition falls from 2.9% to -24.8%.

Going from `CCC(C)NC(=O)CCCc1ccccc1` (configuration not stated) to `O=C(CCCOc1ccccc1)NCc1ccco1`, the inhibition rises from -17.4% to 18.1%.

First: c1ccc(Cc2nn3c(Cn4cnc5ccccc54)nnc3s2)cc1
Second: Fc1ccc(OCc2nn3c(Cn4nnc5ccccc54)nnc3s2)cc1
The inhibition of the first is higher: 24.4% for the first, 23.6% for the second.

Going from `CC(=O)c1cn(CCCCCCCCCCn2cc(C(C)=O)c(=O)[nH]c2=O)c(=O)[nH]c1=O` to `CCCCc1nccn1CCn1ccnc1CCCC`, the inhibition falls from 3.4% to -10.5%.

Going from `CC(=O)c1c(C)n([O-])c2ccccc2[n+]1=O` to `Cc1nn(-c2ccccc2)c(CC(C)(C)C(=O)O)c1C(=O)O`, the inhibition falls from -1.1% to -10.3%.

First: CCOC(=O)N1CCN(C(=O)c2cc3c(ccc4ccccc43)oc2=O)CC1
Second: CCOC(=O)N1CCN(C(=O)COc2ccc(Br)cc2)CC1
The inhibition of the first is higher: 45.9% for the first, -4.3% for the second.

Compared with `CC1(C)CC(=O)c2cc(OCC(=O)NCC3CCCO3)ccc2O1` (configuration not stated), `NC(=O)COc1ccc2c3c(c(=O)oc2c1)CCCCC3` is lower in inhibition: 18.5% for the first, -7.4% for the second.

Compared with `COC(=O)Cn1cc(C(=O)c2cccs2)c2ccccc21`, `Cc1cccc(NC(=O)c2ccccc2NC(=O)C(C)(C)C)n1` is lower in inhibition: 25.3% for the first, 11.7% for the second.

Compared with `CN(C)c1ccnc(Oc2ccc(F)cc2)c1C#N`, `COc1cccc(N2C(=O)C3CCCN3C2c2ccc(F)cc2)c1` (configuration not stated) is lower in inhibition: 40.8% for the first, -9.4% for the second.

Compared with `COC(=O)c1ccc(N(CC(=O)NC2CCCC2)C(=O)CNC(=O)c2ccco2)cc1`, `O=C(CN1CCN(S(=O)(=O)/C=C/c2ccccc2)CC1)NC(=O)NCc1ccco1` is higher in inhibition: 28.7% for the first, 40.2% for the second.

Compared with `Cc1ccc(Cc2cncc(O)c2)cc1S(=O)(=O)O`, `Cc1cc(NS(=O)(=O)c2ccccc2)no1` is higher in inhibition: 0.1% for the first, 12.3% for the second.

Going from `c1ccc2[nH]c(-c3nc4ccccc4[nH]3)nc2c1` to `Cc1cccc(NC(=O)c2ccc3ccccc3n2)n1`, the inhibition falls from 16.1% to -0.8%.

First: O=C(Nc1ccccc1)c1cccnc1Nc1ccccc1
Second: O=P(O)(CP(=O)(c1ccccc1)c1ccccc1)c1ccccc1O
The inhibition of the first is higher: 1.5% for the first, -5.8% for the second.

Compared with `Cc1ccc(-n2c(=O)cc(N3CCN(Cc4ccccc4)CC3)[nH]c2=O)cc1`, `O=S(=O)(c1ccc(OCC(O)CN2CCN(c3ccccc3Cl)CC2)cc1)N1CCOCC1` (configuration not stated) is higher in inhibition: 22.1% for the first, 28.3% for the second.

First: CCOC(=O)C1CCN(C(=O)COc2cc(C)c(Br)c(C)c2)CC1
Second: CC(=O)N1CCN(c2cccc(C)c2C)CC1
The inhibition of the first is higher: 15.8% for the first, -8.6% for the second.

Going from `O=c1ccn(Cc2ccccc2Cl)cc1` to `O=C(Cc1ccccc1)N/N=C/c1ccc(Cl)cc1Cl`, the inhibition rises from -5.8% to 23.1%.

Compared with `Cc1ccc(N(NC(=O)C(C)(C)O)C(=O)c2ccccc2)cc1C`, `CC(C)(C)c1ccc(NC(=O)NCc2ccco2)cc1` is lower in inhibition: 2.5% for the first, -17.8% for the second.

Going from `NS(=O)(=O)c1cccnc1Nc1cccc(Cl)c1` to `CC(=O)NS(=O)(=O)c1ccccc1`, the inhibition falls from 5.6% to 0.2%.

Going from `Cc1ccc(/C=N/NC(=O)Cn2nc(C)c(Br)c2C)o1` to `Cc1ccc(SCC(=O)NC(=O)NCc2ccco2)c(C)c1`, the inhibition rises from 23.7% to 30%.

First: CC(=O)Oc1ccc(C(C)=O)c2c1OCCO2
Second: Cc1ccc(C(=O)NNC(=O)OC(C)(C)C)c(Cl)c1
The inhibition of the first is lower: -9.3% for the first, 1.9% for the second.

First: N#CCCn1cnc2ccccc21
Second: c1ccc2c(CNn3cnnc3)cccc2c1
The inhibition of the first is higher: -0.8% for the first, -2.3% for the second.

Compared with `COc1cc(OC)nc(NC(=O)CCl)n1`, `CCOC(=O)Cc1csc(NC(=O)C(C)(C)C)n1` is higher in inhibition: -14.2% for the first, 30.2% for the second.

First: CC(CO)N1CCS(=O)(=O)CC1 (configuration not stated)
Second: CC1CCc2c(sc3c2C2=NS(=O)(=O)CCN2C=N3)C1 (configuration not stated)
The inhibition of the first is lower: -5.6% for the first, 6.8% for the second.

Going from `COc1ccc(NC(=O)C(CC(C)C)NS(=O)(=O)c2ccc3c(c2)CCN3C(C)=O)cc1OC` (configuration not stated) to `Cc1ccc(S(=O)(=O)N(C)CC(=O)N2CCc3ccccc32)cc1`, the inhibition falls from 7.4% to -132%.

First: O=C1C(Cl)=C(N2CCOCC2)C(=O)N1c1ccccc1
Second: O=C(Nc1ccccc1C(=O)N1CCOCC1)C1CCC(=O)N1C1CCCC1 (configuration not stated)
The inhibition of the first is higher: 5% for the first, -9.2% for the second.

Compared with `COc1cc2c(cc1OC)C(C(=O)NCc1ccco1)C1c3ccccc3CCN1C2=O` (configuration not stated), `O=C(Nc1c(-c2ccccc2)nc2c(Br)cc(Br)cn12)c1ccco1` is lower in inhibition: 42% for the first, 15.6% for the second.

Going from `CC(C)CC(=O)Nc1cc(C(F)(F)F)ccc1N1CCOCC1` to `O=C(Nc1cc(-c2nn(CC(=O)N3CCCCC3)c(=O)c3ccccc23)ccc1N1CCOCC1)c1ccc(Cl)cc1`, the inhibition falls from 9.9% to 0.2%.

First: CN1CCN(CC(=O)Nc2sc3c(c2C#N)CCC(C(C)(C)C)C3)CC1 (configuration not stated)
Second: OCCN1CCOCCOCCN(CCO)CCN(CCO)CC1
The inhibition of the first is higher: 33.8% for the first, 12.8% for the second.

Going from `N=C(N)SCc1cccc2ccccc12` to `Nc1nc(SCCOc2ccccc2)n[nH]1`, the inhibition rises from -24.4% to -8.6%.

First: COC(=O)/C=C/C(=O)NCc1ccco1
Second: O=C(NCC12CC3CC(C1)CC(CNC(=O)N1CCCC1)(C3)C2)N1CCCC1
The inhibition of the first is higher: 1.2% for the first, -12.3% for the second.

For `O=C(COc1ccccc1)Nc1nonc1NC(=O)COc1ccccc1`, the inhibition was 52% (active).
In the case of `COc1cccc(-c2nnc(NC(=O)c3ccc(S(=O)(=O)N(CC(C)C)CC(C)C)cc3)o2)c1`, the inhibition is reported as 58.9% (active).
`O=C(Cn1nc(Cc2cccnc2)c2ccccc2c1=O)NCC1COc2ccccc2O1` (configuration not stated) was tested, and the inhibition was 66.1% (active).
For `O=C(Cn1cnc2ccccc2c1=O)NCC1COc2ccccc2O1` (configuration not stated), the inhibition was 61.2% (active).
With `O=C(COc1ccc2c3c(c(=O)oc2c1)CCC3)NC1CCCCC1` the inhibition was 73.7% (active).
With `O=C(Cn1cc(C(=O)c2cccs2)c2ccccc21)NCc1cccs1` the inhibition was 93.7% (active).
`CCOC(=O)N1CCC(O)(c2cc(C)c(C)cc2C)CC1` was tested, and the inhibition was 67.1% (active).
In the case of `O=S(=O)(Nc1ccc2nc(-c3ccco3)[nH]c2c1)c1ccccc1`, the inhibition is reported as 85.2% (active).
For `O=C(Nc1ccccc1)c1ccccc1NC(=O)C(F)(F)F`, the inhibition was 74.8% (active).
`O=c1[nH][nH]c(C(F)(F)F)c1C=NCc1ccccc1Cl` was tested, and the inhibition was 55.5% (active).
In the case of `O=C(Cn1cncn1)N/N=C/c1c2ccccc2cc2ccccc12`, the inhibition is reported as 63.7% (active).
With `CC1(c2ccccc2Cl)NC(=O)N(CC(=O)NC(=O)NCc2ccco2)C1=O` (configuration not stated) the inhibition was 67.6% (active).
`Brc1ccc(OCCn2ccnc2)cc1` was tested, and the inhibition was 72.1% (active).
`CC1(C)SC2c3ccccc3C(=O)N2[C@@H]1C(=O)NCc1ccco1` (some centres not stated) was tested, and the inhibition was 57.9% (active).
`O=C(Cn1nnc2ccccc2c1=O)Nc1cc(C(F)(F)F)ccc1N1CCOCC1` was tested, and the inhibition was 60.7% (active).
In the case of `c1ccc2c(C[n+]3csc4ccccc43)cccc2c1`, the inhibition is reported as 76.7% (active).
For `Cc1cccc(N2CCN(C(=O)CN(C)S(=O)(=O)c3ccc4c(c3)CCC(=O)N4)CC2)c1C`, the inhibition was 51% (active).
`CCOC(=O)Cc1csc(NC(=O)CN(C)S(=O)(=O)c2ccc3c(c2)CCC(=O)N3)n1` was tested, and the inhibition was 65.5% (active).
`Cc1ccc(C(=O)/C=C/c2c(C)nn(-c3ccccc3)c2Cl)cc1` was tested, and the inhibition was 90.4% (active).
With `CN(C)C(CNC(=O)CCCOc1ccccc1)c1ccco1` (configuration not stated) the inhibition was 51.7% (active).
